# Laboratory results: PubChem BioAssay AID504845 (National Center for Advancing Translational Sciences (NCATS), 2011)
# Where “and” joins values, the source holds several entries; their conditions need not be identical. Equal values may be shown once. In all, about 390,000 compounds went through this assay and about 150 (0.038%) were called active. Where a call stands in place of a potency, no number is given. Another 3% or so got no clear call; they are omitted. Calls come from the whole dose curve; as a rule, active = well fitted inhibition curve with a large enough effect; inconclusive = small, poorly fitted or top-dose-only effect; inactive = no such curve, though single readings can be large or run the other way. For the sample, actives were picked, then their nearest neighbours and some compounds at random. More than one record can exist for a structure, and the calls need not agree.
# Target: Regulator of G-protein signaling 4 (Homo sapiens) (UniProt P49798)
# Assay: Inhibitors of Regulator of G Protein Signaling (RGS) 4: qHTS; note: nearly all actives have a fitted effect of over 75% in size
# Settings: Transcreener GDP fluorescence polarization, RGS4-accelerated GTP hydrolysis; series mostly up to 56.9 µM
# Source text: G-protein-coupled receptors (GPCRs) are well-established targets for drug discovery and development. Members of the "regulator of G-protein signaling" (RGS)-protein superfamily have recently emerged as critical modulators of specific GPCR signaling pathways. […] Combining specific RGS domain inhibitors with existing GPCR agonists should potentiate cellular responses and could also increase the specificity of action of existing therapeutics. Small molecule modulators of RGS domain activity should also have clinical utility in inhibiting or potentiating the actions of endogenous GPCR agonists. In particular, the diversity of RGS proteins with highly localized and dynamically regulated distributions in the human brain makes this family of proteins attractive targets for pharmacotherapy of central nervous system (CNS) disorders such as Parkinson's disease, schizophrenia, and anxiety.
# This assay was used to screen the NIH Molecular Libraries Small Molecule Repository (MLSMR) in order to identify a small molecule that inhibits RGS4.
# NIH Chemical Genomics Center [NCGC]
# NIH Molecular Libraries Probe Centers Network [MLPCN]
# Assay Submitter (PI): David Siderovski, University of North Carolina Chapel Hill (School of Medicine)
# Two microliters of 500nM (2x working concentration) is dispensed into black medium-binding solid-bottom Kalypsys plates. Then with the Kalypsys pintool 23nl of control and compounds are transferred; the control compound is […] CCG-4986 (working concentration). […] An initial fluorescent polarization read (620 nm/688 nm) is performed on the Envision before the plate is incubated for 90 minutes at 30 deg C at a relative humidity of 80%. The plate is once more centrifuged at 1000 RPM for 15 seconds and another Envision fluorescent polarization (620 nm/688 nm) read is carried out.
# Potency is the fitted concentration of half-maximal effect.
# Sequence of Regulator of G-protein signaling 4 (Homo sapiens) (P49798 whole entry, looked up): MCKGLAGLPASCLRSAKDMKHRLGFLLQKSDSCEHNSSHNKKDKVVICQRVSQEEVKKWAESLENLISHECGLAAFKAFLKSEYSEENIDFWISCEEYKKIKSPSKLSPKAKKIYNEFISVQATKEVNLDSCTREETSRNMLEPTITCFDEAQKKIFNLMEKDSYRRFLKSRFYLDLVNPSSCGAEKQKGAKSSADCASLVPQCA
row,SMILES,Potency
1,CC(=O)c1c(O)c(C)c(O)c(Cc2c(O)c3c(c(C(=O)/C=C/c4ccccc4)c2O)OC(C)(C)C=C3)c1O,inactive and 10.6 µM (active)
2,CCCN(C/C=C/I)C1CCc2ccc(O)cc2C1 (stereo not drawn),inactive
3,CC(=O)OC1C([N+]2(C)CCCCC2)C[C@H]2C3CC[C@H]4C[C@H](OC(C)=O)C([N+]5(C)CCCCC5)CC4(C)C3CCC12C (stereo partly drawn),inactive
